In all, about 68,000 compounds went through this assay and about 2,700 (4%) showed an effect of 50% or more. This is one part of a sample in which strong results are shown more often than they occur.

From ChEMBL document CHEMBL4513216, “Probing the Open Global Health Chemical Diversity Library for Multistage-Active Starting Points for Next-Generation Antimalarials” (ACS Infect Dis, 2020) come the findings set out here.

This assay deals with Plasmodium berghei. In words: Screen against P. berghei liver stage (PbLuc), transformed with Luciferase, at 2uM. The assay is classed as functional, HepG2. The following applies: tested at 2 uM.
In the case of `CC(C)NC(=O)N1Cc2nccn2CC(CN2CCCC2)C1` (stereo not drawn), the INHIBITION is on record as 2.5%.
In the case of `CC(=O)N1CCC(c2nccnc2-c2ccc(F)cc2)CC1`, the INHIBITION is 33.77%.
Then `NC(=O)C1CCN(CCCNC(=O)Nc2nccs2)CC1`, with 28.14%.
With `Clc1ccc(C2(CNC3=NCCN3)CC2)cc1`, the INHIBITION came out at 53.98%.
Turning to `O=C(NC[C@H]1OC[C@@H](NC2CCC(F)(F)CC2)[C@@H]1O)N1CCOCC1`, the INHIBITION is recorded as 11.43%.
With `N#Cc1cccnc1N1CCCN(C(=O)CCn2cccn2)CC1` the figure was 41.76%; with `CS(=O)(=O)N1C[C@@H]2C[C@H](C(=O)N3CCOCC3)[C@H](C1)O2`, 54.01%; with `COc1ccnc(N2CCN(C(=O)Cc3csc(C)n3)CC2)n1`, 51.35%.
With `CC(C)C1CN(C(=O)c2cc(F)cc3[nH]cnc23)CCS1` (stereo not drawn) the figure was 11.24%; with `CCC[C@@H]1CN(Cc2ccccc2-c2ccco2)C[C@H]1NC(C)=O`, 28.19%.
Consider `O[C@@H]1C[C@@H](c2nc(-c3ccc(OC(F)(F)F)cc3)no2)N(CC2CC2)C1`, for which the INHIBITION is reported as 13.92%.
`Cc1nc(C)n(CC2CCCN(Cc3noc(C)n3)C2)n1` (stereo not drawn): the INHIBITION is given as 17.31%.
For `CCCC(=O)N1C[C@@H]2CCN(c3cnccn3)C[C@@H]2C1`, the INHIBITION turned out to be 50.72%.
With `O=C(C1CC1)N1CCN(C(=O)CSc2ccccn2)[C@H]2CS(=O)(=O)C[C@H]21` the figure was -32.88%; with `COc1cccc(S(=O)(=O)N2CCCc3c(OC)nn(C)c3C2)c1`, 39.57%.
Take `Cc1cc(C)n(C2CCCN(C(=O)Cc3ccc(C#N)cc3)C2)n1` (stereo not drawn): the INHIBITION came out at -11.34%.
With `NC1(C(=O)N2CCC(c3cc(-c4ccccc4Cl)n[nH]3)CC2)CCC1` the figure was 54.07%; with `Cc1cc(NCc2cc3n(n2)CCCN(C(=O)C2CCC2)C3)ncn1`, 19.13%; with `COc1ccc2c(c1)C1(CCN(Cc3nccs3)CC1)N(C)CC2`, 13.75%.
For the molecule `CCN(CC)C[C@H]1CN2CC[C@H]1C[C@@H]2CNC(=O)c1ccco1`, the INHIBITION was found to be 31.07%.
Consider `O=C(NCCC1=CCCCC1)c1ccc(-n2cccc2)nc1`, for which the INHIBITION is listed as 46.17%.
As to `Cc1ccc(N2CCCC(NCCCS(C)(=O)=O)C2)nn1` (stereo not drawn), the INHIBITION was determined as -15.77%.
As to `Cc1nc(CO[C@@H]2CN(Cc3cccnc3)[C@@H]3COC[C@@H]32)cs1`, the INHIBITION was found to be 55.66%.
With `CN(C)C(=O)CN1CC[C@H]2CN(S(C)(=O)=O)C[C@@H]2C1=O`, the INHIBITION was determined as 21.06%.
Consider `c1cc(-c2cnc(C3CCNCC3)cn2)n[nH]1`, for which the INHIBITION is 66.18%.
With `Cc1nc(CN2CCCC(N(C)c3ccc(C#N)cn3)C2)no1` (stereo not drawn) the figure was -14.71%; with `CCCC(=O)N(CCCN1CCOCC1)c1nc2c(C)c(C)ccc2s1`, -3.67%; with `COCCC(=O)Nc1cnn(COc2ccc(F)cc2Cl)c1`, -17.37%.
Regarding `Cc1noc(C)c1CN1CCc2ncnc(-c3ccccc3)c2CC1`, the INHIBITION came to -20.87%.
In the case of `CCN(c1ccc(C(=O)N2CCCC(C)C2)cc1)S(=O)(=O)CC` (stereo not drawn), the INHIBITION is listed as -2.82%.
With `CCc1nc(CN2CCCN(c3ncnc4ccccc34)CC2)no1` the figure was -50.34%; with `CC(C)c1ccc(CCC(=O)N(C)C2CCN(C)C2=O)cc1` (stereo not drawn), 71.91%; with `CN(C)C(=O)N1CCN(C(=O)CCc2ccccc2)[C@H]2CS(=O)(=O)C[C@H]21`, -93.14%.
As for `Cn1cc(CN2CC[C@@H](NS(C)(=O)=O)[C@@H]2Cc2cccnc2)cn1`, the INHIBITION was found to be -28.13%.
In the case of `Cc1nn(C)c(N2CCOCC2)c1CNC1CCN(C2CC2)CC1`, the INHIBITION worked out at 24.65%.
Turning to `O=C([C@@H]1C[C@@H]2CCN(C3CCOCC3)C[C@H]2O1)N1CCCC1`, the INHIBITION worked out at -26.64%.
As for `CC(=O)N1CCN(Cc2csc(-c3cnn(C)c3)n2)CC1`, the INHIBITION was -6.3%.
As for `O=S1(=O)COCCN1Cc1ccc(F)c(F)c1`, the INHIBITION was 22.52%.
Turning to `O=S(=O)(NCC1(O)CCOCC1)c1c(F)cccc1F`, the INHIBITION amounted to 43.15%.
With `CC(c1nc(C2CC2)no1)N1CCc2c(ncn2C2CC2)C1` (stereo not drawn) the figure was -40.15%.
Then `Cn1cc(C(=O)N2CC[C@@H]3[C@@H]2CCN3Cc2cccnc2)cn1`, with -31.39%; and `Cc1ccccc1CCC1CCCN(Cc2nnc(-c3ccco3)o2)C1` (stereo not drawn), with 55.7%.
For `COc1ccccc1[C@@H]1CN(C(=O)c2csc(C)n2)C[C@H]1C(=O)O`, the INHIBITION is reported as 10.69%.
Regarding `N#Cc1cccc(N2CCCC3(CCC(=O)N(C4CCCC4)C3)C2)n1` (stereo not drawn), the INHIBITION worked out at -11.07%.
As for `Cc1noc(C(C)C)c1C(=O)N1CCC(n2cccn2)CC1`, the INHIBITION is given as 22.57%.
For `Cc1cc(NC(=O)c2ccc(-n3ncc(C#N)c3N)cc2)n(C)n1`, the INHIBITION is -28.98%.
Regarding `O=C(NCc1ccccn1)C1CN(c2nc3ccccc3s2)CCN1` (stereo not drawn), the INHIBITION was 56.21%.
`COC[C@]12COC[C@H]1CN(C(=O)c1ccc(F)cc1C)C2`: the INHIBITION is given as 57.85%.
With `O[C@H]1Cc2ccccc2[C@H]1Nc1ncccc1C(F)(F)F` the figure was -12.95%; with `CN1CCN(C(=O)[C@H]2C[C@H]3[C@H](CCN3Cc3nccs3)O2)CC1`, 37.54%.
For `CNC(=O)CN1CC[C@H]2CN(C(=O)c3ccc(C)nc3)C[C@H]2C1`, the INHIBITION amounted to 40.83%.
As to `Cc1nc(SC2CCN(c3sccc3C#N)C2=O)oc1C` (stereo not drawn), the INHIBITION is 32.26%.
Take `COC(=O)C1CCN(C(=O)c2nnc3ccc(Cl)cc3n2)CC1`: the INHIBITION was 24.52%.
